HTT cytoprotect = cytoprotection in Huntington HTT-Q103 PC12 cell model | hit rate 0.14% among 230,000 | AID 1471 | Potency, µM (titrated, usually from 56.4 µM), most hits filed as activators | PC12 HTT-Q103 induced, cytoprotection, ATP luminescence, 40 h; further: nearly all actives have a fitted effect of over 45% in size
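Compounds were screened for protection of PC12 cells against cell death after tebufenozide induction (100 nM final) of mutant Huntingtin exon 1 (Q103) fused to GFP.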
TGFb inhibitor = blocks TGF-b signaling. HepG2 CAGA-GFP TGF-b/SMAD3 reporter, GFP fluorescence, 18 h; TGF-beta stimulated, 500 pg/mL final. Potency, µM (top dose mostly 46.1 µM), actives largely listed as inhibitors. hit rate 1.2% among 410,000. AID 588855; further: nearly all actives have a fitted effect of over 65% in size
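Cell-based qHTS in HEPG2 carrying a CAGA-GFP Smad reporter; compounds added before 500 pg/mL final TGF-beta, 18 h incubation at 37 degrees C, GFP fluorescence quantified per cell by imaging cytometry.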
HTT aggregate = reduces HttQ103-GFP aggregates in PC12 cells; Potency, µM (highest dose often 46.1 µM), actives largely listed as inhibitors; hit rate 1.1% among 220,000; PC12 HttQ103-GFP aggregates, Acumen cytometry, 40 h; AID 1688; further: nearly all actives have a fitted effect of over 60% in size
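Read-out: GFP aggregate count by laser scanning cytometer (488 nm excitation, 500-530 nm emission, 1–25 µm objects >6 SD above background). Cells: PC12, inducible HTTex1-Q103-GFP, 100 nM tebufenozide; compounds titrated.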
ATXN2 expr inh = reduces ATXN2 reporter expression in HEK-293 cells | AID 1745845 | Potency, µM (doses to about 57 µM), actives largely listed as inhibitors | HEK-293 ATXN2-luciferase reporter, luminescence, 24 h | hit rate 0.72% among 360,000; further: nearly all actives have a fitted effect of over 55% in size
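ATXN2-luciferase reporter cells (luciferase flanked by upstream and downstream ATXN2 gene portions) were treated 24 h at 37 °C with compounds at up to 57 uM. SteadyGlo luminescence gave expression; GF-AFC fluorescence gave viability.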
ATXN viability = cell viability loss in ATXN counter-screen; Potency, µM (doses to about 56.7 µM), most hits filed as cytotoxic; S2 cells (HEK-293 line with an ATXN2-luciferase reporter) viability, CellTiter-Fluor protease fluorescence, 24 h; hit rate 0.49% among 400,000; further: nearly all actives have a fitted effect of over 40% in size
HepG2 viability = counter-screen for TGF-b inhibitors: cytotoxicity in HepG2 cells; HepG2 CAGA-GFP viability, ATP luminescence, 18 h; Potency, µM (highest dose often 46.1 µM), actives largely listed as cytotoxic; hit rate 0.76% among 410,000
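CellTiter-Glo luminescence gave cytotoxicity after 18 hours at 37 degrees C. The cells were HepG2 CAGA-GFP in 1% FBS DMEM, stimulated with 500 pg/mL TGF-beta after compound addition. %Activity was normalised to no-cell wells (complete cell-killing) and DMSO (no toxicity), and curves were fitted and classified.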
A number is an active result; – = inactive; ? = inconclusive; · = no result given; [ ] = remark or other dose. In the library only some 2.8% were active in any assay of this set; here they are far more common. The call rests on the fitted dose curve; in most records, active means well fitted curve in the direction sought with a large enough effect; inconclusive means small, poorly fitted or top-dose-only effect, or another doubt; inactive means no such curve, though single readings can be large; an effect the other way counts as inactive or inconclusive.

SMILES	HTT cytoprotect	TGFb inhibitor	HTT aggregate	ATXN2 expr inh	ATXN viability	HepG2 viability
CCOC(=O)c1cc(C)n(CC2CCC(C(=O)Nc3ccc(OCC)cc3)CC2)c1C (stereo not drawn)	·	?	·	·	·	–
CCC[C@@H]1C[C@@]1(CCC)[C@@H](NP(=O)(c1ccccc1)c1ccccc1)c1ccc(C(=O)OC)cc1	–	11µM	?	?	?	14µM
COc1cccc(Nc2nc(C(N)Cc3ccccc3)cs2)n1 (stereo not drawn)	·	11.2µM	·	?	?	–
CC1(C)CCN2CCC(C)(C)c3c(O)ccc1c32	·	–	·	3.2µM	?	–
O=C1CS(=O)(=O)N(Cc2ccc(F)cc2)c2ccccc21	·	?	·	–	–	–
COc1cc(CN2CCC3(CCC(CNC(=O)c4ccco4)O3)CC2)ccc1O (stereo not drawn)	·	·	·	·	–	·
O=C(Cc1ccc(-c2ccc(OCCN3CCOCC3)cc2)cn1)NCc1ccccc1	·	·	·	–	·	·
Nc1c(Cl)cnn(-c2ccccc2)c1=O	·	–	·	–	–	–
CC[C@@]1(O)C(=O)OCc2c1cc1n(c2=O)Cc2c-1nc1ccccc1c2/C=N/OC(C)(C)C	·	·	·	0.0005µM	–	·
COc1cc(NS(C)(=O)=O)ccc1Nc1c2ccccc2nc2ccccc12	–	?	–	0.25µM	?	–
CCc1cc(C(=O)NCC2Cc3cc(-c4ccccc4C(C)=O)ccc3O2)no1 (stereo not drawn)	·	·	·	·	–	·
CC(C)(C)n1ncc2c(=O)n(Cc3ccc(F)cc3F)cnc21	·	–	·	·	·	–
CCOC(=O)c1c(-c2ccc(OC)cc2)nc2nonc2c1N	0.71µM	–	?	–	–	–
CCN(CC)C(=O)[C@H]1C[C@H](CC(=O)NCC23CC4CC(CC(C4)C2)C3)C(=O)N2CCc3c([nH]c4ccc(Cl)cc34)[C@]12C	·	13µM	·	?	?	–
C=CCOCC/C=C1/c2ccccc2C(OC)C1C (stereo not drawn)	–[10 µM]	·	·	·	·	·
COc1ccc(C(=O)O/N=C/c2c(C(F)(F)F)nn(C)c2SCc2ccccc2Cl)cc1	–	–	10µM	–	–	–
C[C@@H]1CCCCO[C@H](CN(C)Cc2ccc(C(F)(F)F)cc2)[C@H](C)CN([C@@H](C)CO)C(=O)c2cc(NC(=O)Cc3ccccc3)ccc2O1	·	?	·	–	13µM	–
O=C(NCc1ccccc1)[C@]1(C(F)(F)F)C[C@H](CCc2ccccc2)CCCO1	·	?	·	–	–	–
COc1ccc(-c2ccc(C(=O)NCc3ccc(N4CCN(C)CC4)cc3)c3occc23)c(C)c1	·	?	·	?	25µM	11µM
N#Cc1nc(COc2ccc(-c3ccccc3)cc2)oc1NCCCN1CCOCC1	–	–	–	32µM	?	–
CC(=O)c1ccc(Nc2cc(C)nc3c(C)cc(C)cc23)cc1	–[10 µM]	11µM	–	?	·	–
Oc1[nH]c2ccccc2c1N=NC(=S)NCCc1ccccc1	–[10 µM]	11µM	?	–	–	–
COc1cccc(N2[C@@H](CC(C)=O)c3ccc(/C=C/C(C)=O)cc3S2(=O)=O)c1	·	16µM	·	?	·	–
O=C(O)C1CCCN1C(=O)Nc1ccccc1 (stereo not drawn)	–[0.074 µM]	–	1.1µM	–	–	–
CCOc1ccccc1C(=O)N(Cc1cccs1)c1ccc(Cl)cc1	·	18µM	·	–	?	–
SMILES	HTT cytoprotect	TGFb inhibitor	HTT aggregate	ATXN2 expr inh	ATXN viability	HepG2 viability
CC(NNC(=S)N1CCN(c2ccccn2)CC1)c1nccc2ccccc12 (stereo not drawn)	·	?	·	?	11µM	–
c1cn(-c2ncnc3sc4c(c23)CCCC4)cn1	–[10 µM]	–	11µM	–	–	–
O=C(N/N=C/c1cccnc1)c1cccc(Br)c1	·	–	·	–	–	–
C[C@H]([C@H](C)N1CC(=O)NC(=O)C1)N1CC(=O)NC(=O)C1	–	·	·	·	·	·
COc1cc2ccccc2cc1C(=O)N1CCN(c2nc3c(F)cc(F)cc3s2)CC1	·	7.1µM	·	?	–	–
Oc1ccccc1-c1nc2c3ccccc3c3ccccc3c2[nH]1	–[10 µM]	15.8µM	–[9.22 µM]	?	–	–
CC(Cl)OC(=O)Nc1cccc2cccnc12 (stereo not drawn)	·	?	·	·	·	–
CC1CCN(C(=O)c2[nH]cnc2C(=O)NCC(=O)OC(C)(C)C)CC1	·	–	·	–	–	–
COc1ccc(O[C@H]2C=C[C@@H](c3ccccc3)O[C@H]2CO/N=C2/c3cc(OC)ccc3O[C@@H](c3cccc(OC)c3)[C@H]2O)cc1	–[10 µM]	·	·	·	·	·
O=C(C[n+]1ccc2ccccc2c1)c1ccc(O)c(O)c1	·	–	·	·	·	–
Cc1cccc2sc(NC(=O)CN(C)S(=O)(=O)c3cccs3)nc12	–	–	16µM	–	–	–
CC(C)(C=O)C1=CC(=O)c2ccccc2C1=O	–[10 µM]	?	?	15.8µM	·	–
COC(=O)C1=C(C(=O)OC)[C@@H]2N(Cc3ccccc3)c3ccccc3[C@@]23C[C@@H](C(=O)OC)N(S(=O)(=O)c2ccc(Br)cc2)C3=N1	–[10 µM]	·	·	·	·	·
CC(=O)OC(C(=O)N1CCN(c2ccc(F)cc2)CC1)c1ccccc1 (stereo not drawn)	–[1.9 µM]	–	–	–	–	–
CCCCc1cc2c(=O)c(C(=O)OC)c[nH]c2cc1OCc1ccccc1	·	·	·	·	–	·
O=C(Nc1ccc2ccccc2c1)c1cnccn1	–[0.074 µM]	–	–	–	–	–
CCCc1cc(C(=O)Cc2ccc(C(=O)OCC)o2)c(O)cc1O	–	–	–	–	–	–
CC1CCCN(CCCNC(=O)c2ccc3c(c2)N(Cc2ccc(Cl)cc2)C(=O)c2ccccc2S3(=O)=O)C1 (stereo not drawn)	·	?	·	·	·	20µM
CCn1c(SC(C)C(=O)Nc2ccc(C)cc2)nnc1-c1ccccc1 (stereo not drawn)	·	–	·	·	·	–
O=C(CCN1CCN(C(=O)OCc2cc(Cl)cc(Cl)c2)CC1)c1ccc2[nH]c(=O)oc2c1	·	·	·	–	·	·
C=CCOC(=O)N[C@@H](c1ccc(Br)cc1)C(C(C)=O)C(C)=O	–	·	·	·	·	·
Cc1ccc2[nH]c(-c3ccc(F)cc3F)cc(=O)c2c1	–	·	·	·	·	·
CCOc1cc(/C=C\c2[nH]c(=O)[nH]c(=O)c2[N+](=O)[O-])ccc1OC(C)CC (stereo not drawn)	2.5µM	–	?	?	–	–
Cc1ccc(C)c(OCCCNCc2ccccc2)c1	·	–	·	·	–	–
C=CCNC(=O)N1CCc2nc(-c3ccccc3)c3c(c2C1)CO[C@@H](C)C3	–[10 µM]	·	·	·	·	·
COc1cc(N(C)C)ccc1C=c1c2ccccc2n2c1cc(-c1ccccc1)[n+]2C	·	3.5µM	·	12µM	12µM	–
COc1ccc(NC(=O)c2ccc(NCCCN3CCOCC3)c([N+](=O)[O-])c2)cc1	–[10 µM]	–	–	–	?	–
CC(C)N1CCN(Cc2ccc(OCc3ccccc3)cc2)CC1CCO (stereo not drawn)	–[10 µM]	–	–[9.22 µM]	·	–	2µM
Cc1ccc(C)c(C(=O)CSc2nnnn2C(C)C)c1	–[10 µM]	–	–	–	–	–
